Cav3 T inh: human Cav3.2 channel inhibition, primary screen | Cav3.2-expressing cells, Fluo-4 calcium fluorescence FDSS; hits give low values | B-score at 10 µM | actives 4% (n = 100,000);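 active = single-dose well whose peak fluorescence ratio is a statistical outlier from its plate by either plate-standardised score or position-corrected B-score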
PTK2B oligo ant: blocks oligomerization of human Pyk2 in cells; Q14289; Q293 cells, Pyk2 FERM NanoBiT luminescence; hits give low values; z-score (the deposit names both 25 µM and 10 µM); actives 0.83% (n = 99,000); AID 1347419;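 active = Z-score of -3 or lower, scaled per plate to the spread of control and sample wells; inactive = z-score above -3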;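 also: negative z-score means lost luminescence so less FERM oligomerization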
CYP2C19 activ: increases human CYP2C19 enzyme activity; P33261; recombinant CYP2C19, luciferin-H EGE luminescence; hits give high values; 0 = fully inhibited enzyme, 1 = untreated enzyme; activation factor at 5 µM; 96,000 tested, under 10 active;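 active = activation factor of at least 2 at 5 µM in the primary screen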;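 also: 0 = wells with 2.5 mM tranylcypromine and 1 = vehicle-only wells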
Target sequence (P33261 whole entry, looked up): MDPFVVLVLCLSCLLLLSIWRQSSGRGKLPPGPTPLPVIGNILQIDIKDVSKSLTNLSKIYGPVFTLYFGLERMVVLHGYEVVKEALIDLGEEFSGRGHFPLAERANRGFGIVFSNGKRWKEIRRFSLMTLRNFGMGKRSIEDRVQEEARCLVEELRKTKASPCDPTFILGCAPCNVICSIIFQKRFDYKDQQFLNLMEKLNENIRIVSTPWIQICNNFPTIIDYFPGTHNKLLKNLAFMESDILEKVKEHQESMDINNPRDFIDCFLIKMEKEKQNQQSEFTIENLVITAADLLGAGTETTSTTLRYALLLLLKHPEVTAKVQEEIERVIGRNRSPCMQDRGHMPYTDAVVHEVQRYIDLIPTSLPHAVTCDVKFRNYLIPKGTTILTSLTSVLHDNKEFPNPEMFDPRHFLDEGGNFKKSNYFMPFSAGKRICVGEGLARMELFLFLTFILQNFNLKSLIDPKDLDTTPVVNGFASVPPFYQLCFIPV
CYP2C9 act: CYP2C9 (human) activation | recombinant CYP2C9, luciferin-H conversion, luminescence; hits give high values; factor 1 = untreated enzyme, 0 = blocked | activation factor at 5 µM | actives 1.4% (n = 96,000);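 active = activation factor of 2 or more for CYP2C9 at a 5 µM dose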;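 also: 0 = sulfaphenazole-blocked wells and 1 = vehicle-only wells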
CYP2C9 inhib: inhibitors of human CYP2C9; inhibition, % at 5 µM; actives 20% (n = 96,000); AID 777; CYP2C9 Supersomes, luciferin-H conversion, luminescence;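 active = blocking of liver enzyme CYP2C9 beyond about 50% at 5 µM, limit read from the data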
CYP2C19 inhib: blocks human cytochrome P450 2C19. P33261. actives 21% (n = 96,000). AID 778. inhibition, % at 5 µM. CYP2C19 Supersomes, luciferin-H EGE luminescence, 30 min;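 active = CYP2C19 inhibition above a set limit at 5 µM in the primary screen, cut at about 50% in these data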;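 also: plate controls were negative control wells for no effect and 2.5 mM tranylcypromine positive control for full effect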
An asterisk follows results filed as active. Most compounds without a hit are left out; they make up all but 27% or so of the library.

Cn1c(N)cc(=O)n(Cc2ccccc2)c1=O was read as Cav3 T inh -0.22.
Screening COc1ccc(N(CC(=O)N2CC=C(c3ccccc3)CC2)S(=O)(=O)c2c(C)noc2C)cc1 returned Cav3 T inh -1, CYP2C19 activ 1, CYP2C9 act 0.9, CYP2C9 inhib 13 and CYP2C19 inhib -1.
For Cc1ccc(N(CC(=O)Nc2ccc3c(c2)OCCO3)S(=O)(=O)c2c(C)n[nH]c2C)cc1 the results were Cav3 T inh -0.35, PTK2B oligo ant -3.5*, CYP2C19 activ 0.4, CYP2C9 act 0.3, CYP2C9 inhib 74* and CYP2C19 inhib 62*.
Screening Cc1nn(Cc2c(Cl)cccc2Cl)c(C)c1N returned Cav3 T inh 0.6 and PTK2B oligo ant 0.26.
For Cc1ccc(S(=O)(=O)N/N=C/c2cc(Br)c(C)o2)cc1 the results were Cav3 T inh -0.64, PTK2B oligo ant 1.5, CYP2C19 activ 0.7, CYP2C9 act 0, CYP2C9 inhib 97* and CYP2C19 inhib 32.
CC1(C)CC(=O)C2=C(C1)Nc1ccccc1N=C2 was read as Cav3 T inh -0.51.
`Nc1nnc(CC(=O)N/N=C/c2cccc(OCCOc3ccccc3)c2)s1` gave Cav3 T inh 0.13, PTK2B oligo ant -1, CYP2C19 activ 1.1, CYP2C9 act 1, CYP2C9 inhib 0 and CYP2C19 inhib -8.
For O=C(NC1CCCCCCC1)C1CCN(S(=O)(=O)N2CCC3(CC2)OCCO3)CC1 the results were PTK2B oligo ant -0.54, CYP2C19 activ 0.4, CYP2C9 act 0.5, CYP2C9 inhib 52* and CYP2C19 inhib 60*.
`C=CCOC(=O)C1=C(C)Nc2ncnn2C1c1cccs1` (centres undefined) gave Cav3 T inh 0.39, PTK2B oligo ant -0.17, CYP2C19 activ 0.6, CYP2C9 act 0.7, CYP2C9 inhib 32 and CYP2C19 inhib 42.
Screening Cc1cc(C(F)(F)F)n(-c2nc(C(=O)Nc3ccccc3Oc3ccccc3)cs2)n1 returned Cav3 T inh -4.4*, CYP2C19 activ 0.9, CYP2C9 act 0.6, CYP2C9 inhib 41 and CYP2C19 inhib 5.
`COc1ccc(CCN2C(=O)CC(C(N)=O)SC2=Nc2ccccc2)cc1OC` (centres undefined) gave Cav3 T inh 1, PTK2B oligo ant 0.39, CYP2C19 activ 0.3, CYP2C9 act 0.8, CYP2C9 inhib 19 and CYP2C19 inhib 68*.
`O=C(c1ccccc1Oc1nnnn1-c1ccccc1)N1CCOCC1` gave Cav3 T inh 0.25, PTK2B oligo ant 0.18, CYP2C19 activ 1.1, CYP2C9 act 1.1, CYP2C9 inhib -9 and CYP2C19 inhib -5.
CCCN(CCC)CCCNC(=O)CS(=O)Cc1nc(-c2ccc(OC)c(OC)c2)oc1C (centres undefined) was read as Cav3 T inh 1.5, PTK2B oligo ant 0.67, CYP2C19 activ 1.1, CYP2C9 act 1.1, CYP2C9 inhib -8 and CYP2C19 inhib -8.
`CC(C)(C)c1ccc(OCC(=O)NCc2ccco2)c(Br)c1` gave Cav3 T inh -2.1, PTK2B oligo ant 0.88, CYP2C19 activ 0.5, CYP2C9 act 0.2, CYP2C9 inhib 76* and CYP2C19 inhib 46.
O=C(NNC(=O)C1CC1c1ccccc1)Nc1cccc(Cl)c1 (centres undefined) was read as Cav3 T inh -0.29, PTK2B oligo ant 0.43, CYP2C19 activ 0.8, CYP2C9 act 0.9, CYP2C9 inhib 13 and CYP2C19 inhib 22.
Screening O=C(CCc1nc(-c2ccccc2)no1)NCc1cccnc1 returned Cav3 T inh -0.14, PTK2B oligo ant -0.06, CYP2C19 activ 1, CYP2C9 act 0.5, CYP2C9 inhib 51* and CYP2C19 inhib 2.
Cc1onc(-c2ccccc2Cl)c1C(=O)NCc1nc(-c2ccccc2)no1 was read as Cav3 T inh -3.5, PTK2B oligo ant -0.54, CYP2C19 activ 0.3, CYP2C9 act 0.6, CYP2C9 inhib 41 and CYP2C19 inhib 67*.
Screening CC1=C(C)[N+](=O)C2CCCCC2N1[O-] (centres undefined) returned Cav3 T inh 0.87, PTK2B oligo ant -0.14, CYP2C19 activ 1.1, CYP2C9 act 1, CYP2C9 inhib 3 and CYP2C19 inhib -10.
CCn1c2ccccc2c2cc(NC(=O)CSc3nnc(-c4ccccc4)o3)ccc21 was read as Cav3 T inh -0.33, PTK2B oligo ant -2.1, CYP2C19 activ 0.1, CYP2C9 act 0.2, CYP2C9 inhib 78* and CYP2C19 inhib 95*.
`CCCCc1n[nH]c2c1/C(=N/O)CC(c1ccccc1)C2` (centres undefined) gave Cav3 T inh 0.051, PTK2B oligo ant -2.7, CYP2C19 activ 0.6, CYP2C9 act 0.8, CYP2C9 inhib 18 and CYP2C19 inhib 40.
Cc1ccccc1OCCOc1cccc(/C=N/NC(=O)Cc2nnc(N)s2)c1 was read as Cav3 T inh 1.3, PTK2B oligo ant -1.2, CYP2C19 activ 1.1, CYP2C9 act 0.9, CYP2C9 inhib 5 and CYP2C19 inhib -6.
For Cc1ccc(CNc2nc(N)c([N+](=O)[O-])c(Nc3cccc(F)c3)n2)cc1 the results were Cav3 T inh 0.29, PTK2B oligo ant 0.8, CYP2C19 activ 0.5, CYP2C9 act 0.3, CYP2C9 inhib 65* and CYP2C19 inhib 50*.
For Fc1ccc(C(c2nnnn2Cc2ccccc2)N2CCSCC2)cc1 (centres undefined) the results were Cav3 T inh -1.6, PTK2B oligo ant -0.71, CYP2C19 activ 0.9, CYP2C9 act 1, CYP2C9 inhib 4 and CYP2C19 inhib 8.
CCCCNC(=S)NNC(=O)c1ccco1 was read as PTK2B oligo ant 0.55.
CCOC(=O)Nc1sc2nc(C)cc(C)c2c1-n1cccc1 was read as Cav3 T inh 0.84, PTK2B oligo ant -0.77, CYP2C19 activ 0.5, CYP2C9 act 0.3, CYP2C9 inhib 66* and CYP2C19 inhib 45.
`COC(=O)c1ccccc1NC(=O)C1CCCN(S(=O)(=O)c2ccc(OC)cc2)C1` (centres undefined) gave Cav3 T inh -0.32, PTK2B oligo ant 1.8, CYP2C19 activ 0.5, CYP2C9 act 0.3, CYP2C9 inhib 73* and CYP2C19 inhib 54*.
CCc1ccc(NC(=O)N(CCN(C)C)C(C)c2cccnc2)cc1 (centres undefined) was read as Cav3 T inh -0.54, CYP2C19 activ 0.8, CYP2C9 act 0.8, CYP2C9 inhib 15 and CYP2C19 inhib 16.
O=C(CSCc1cccc(Br)c1)N/N=C/c1ccc2c(c1)OCO2 was read as Cav3 T inh -5.4*, PTK2B oligo ant 0.62, CYP2C19 activ 0.9, CYP2C9 act 0.4, CYP2C9 inhib 55* and CYP2C19 inhib 12.
CC(C)C(=O)Nc1ccc(NC(=S)NC(=O)c2ccc([N+](=O)[O-])cc2)cc1 was read as Cav3 T inh -0.44, PTK2B oligo ant 0.02, CYP2C19 activ 0.9, CYP2C9 act 0.7, CYP2C9 inhib 32 and CYP2C19 inhib 8.
